From PubChem BioAssay AID1159580 (chemical genetic matrix, 2015)
Where “and” joins values, the source holds several entries; their conditions need not be identical. Identical values can stand only once. Screen size: about 5,500 compounds; about 2,000 (36%) were called active. About 18% were inconclusive and are not listed. Cut-off read from the data, not from the text of the source: active = normalized growth mostly below about 0.91 (no sharp cut-off); inconclusive = no clear call, values can overlap the other calls; inactive = mostly above about 0.92. The list shows a part of the results.

Assay: chemical genetic growth profiling, strain panel (AID 1159580);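 note: tested at 20 µM; growth read once vehicle control cultures reached saturation at 30 °C; 1 = growth at the plate median or of vehicle wells; lower values mean less growth of the strain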
Details: growth OD

Measured: normalized growth

CS(=O)(=O)Nc1ccc([N+](=O)[O-])cc1Oc1ccccc1
inactive: S. cerevisiae deletion strains, locus YJR066W, strain TOR1, stronger effect = lower value 0.962 | S. cerevisiae deletion strains, locus YJR075W, strain HOC1, stronger effect = lower value 1 | S. cerevisiae deletion strains, locus YKL009W, strain mrt4, stronger effect = lower value 0.944 | S. cerevisiae deletion strains, locus YKL068W, stronger effect = lower value 0.988 | S. cerevisiae deletion strains, locus YKL085W, strain MDH1 (second series), stronger effect = lower value 0.99 | S. cerevisiae deletion strains, locus YKL085W, strain MDH1, stronger effect = lower value 0.99 | S. cerevisiae deletion strains, locus YKL160W, strain elf1, stronger effect = lower value 0.987 | S. cerevisiae deletion strains, locus YKL190W, strain CNB1, stronger effect = lower value 0.983 | S. cerevisiae deletion strains, locus YKR001C, strain vps1, stronger effect = lower value 0.938 | S. cerevisiae deletion strains, locus YKR026C, strain gcn3, stronger effect = lower value 0.987 | S. cerevisiae deletion strains, locus YKR091W, strain srl3, stronger effect = lower value 0.993 | S. cerevisiae deletion strains, locus YLL001W, strain dnm1, stronger effect = lower value 0.975 | S. cerevisiae deletion strains, locus YLL026W, stronger effect = lower value 0.993 | S. cerevisiae deletion strains, locus YLL041C, strain sdh2, stronger effect = lower value 0.995 | S. cerevisiae deletion strains, locus YLR027C, strain aat2, stronger effect = lower value 1 | S. cerevisiae deletion strains, locus YLR039C, strain RIC1, stronger effect = lower value 0.839 | S. cerevisiae deletion strains, locus YLR058C, strain SHM2, stronger effect = lower value 0.966 | S. cerevisiae deletion strains, locus YLR102C, strain apc9, stronger effect = lower value 0.984 | S. cerevisiae deletion strains, locus YLR113W, strain HOG1, stronger effect = lower value 1.03 | S. cerevisiae deletion strains, locus YLR221C, strain rsa3, stronger effect = lower value 0.994 | S. cerevisiae deletion strains, locus YLR258W, strain gsy2, stronger effect = lower value 0.988 | S. cerevisiae deletion strains, locus YLR262C, strain YPT6 (second series), stronger effect = lower value 0.889 | S. cerevisiae deletion strains, locus YLR262C, strain YPT6, stronger effect = lower value 0.75 | S. cerevisiae deletion strains, locus YLR268W, strain sec22, stronger effect = lower value 0.958 | S. cerevisiae deletion strains, locus YLR320W, strain mms22, stronger effect = lower value 0.994 | S. cerevisiae deletion strains, locus YLR330W, strain CHS5, stronger effect = lower value 0.993 | S. cerevisiae deletion strains, locus YLR342W, strain FKS1 (second series), stronger effect = lower value 1.08 | S. cerevisiae deletion strains, locus YLR342W, strain FKS1, stronger effect = lower value 0.997 | S. cerevisiae deletion strains, locus YLR357W, strain rsc2, stronger effect = lower value 0.986 | S. cerevisiae deletion strains, locus YLR370C, strain arc18, stronger effect = lower value 0.999 | S. cerevisiae deletion strains, locus YLR371W, strain rom2, stronger effect = lower value 0.984 | S. cerevisiae deletion strains, locus YLR384C, strain iki3, stronger effect = lower value 0.991 | S. cerevisiae deletion strains, locus YLR418C, strain cdc73, stronger effect = lower value 1.01 | S. cerevisiae deletion strains, locus YML016C, strain PPZ1, stronger effect = lower value 0.989 | S. cerevisiae deletion strains, locus YML032C, strain rad52, stronger effect = lower value 0.958 | S. cerevisiae deletion strains, locus YML120C, strain ndi1, stronger effect = lower value 0.993 | S. cerevisiae deletion strains, locus YML124C, strain tub3, stronger effect = lower value 0.982 | S. cerevisiae deletion strains, locus YMR058W, strain fet3, stronger effect = lower value 0.993 | S. cerevisiae deletion strains, locus YMR078C, strain ctf18, stronger effect = lower value 0.975 | S. cerevisiae deletion strains, locus YMR125W, strain sto1, stronger effect = lower value 0.984 | S. cerevisiae deletion strains, locus YMR129W, stronger effect = lower value 0.983 | S. cerevisiae deletion strains, locus YMR205C, strain PFK2, stronger effect = lower value 0.974 | S. cerevisiae deletion strains, locus YMR223W, strain ubp8, stronger effect = lower value 0.993 | S. cerevisiae deletion strains, locus YMR231W, strain pep5, stronger effect = lower value 1 | S. cerevisiae deletion strains, locus YMR307W, strain GAS1, stronger effect = lower value 1.05 and 0.989 | S. cerevisiae deletion strains, locus YNL067W, strain RPL9B, stronger effect = lower value 0.953 | S. cerevisiae deletion strains, locus YNL071W, strain lat1, stronger effect = lower value 1 | S. cerevisiae deletion strains, locus YNL128W, strain TEP1, stronger effect = lower value 0.981 and 0.986 | S. cerevisiae deletion strains, locus YNL175C, strain NOP13, stronger effect = lower value 0.995 | S. cerevisiae deletion strains, locus YNL183C, strain NPR1, stronger effect = lower value 0.943 | S. cerevisiae deletion strains, locus YNL197C, strain WHI3, stronger effect = lower value 0.99 | S. cerevisiae deletion strains, locus YNL209W, strain ssb2, stronger effect = lower value 0.994 | S. cerevisiae deletion strains, locus YNL224C, strain SQS1, stronger effect = lower value 1 | S. cerevisiae deletion strains, locus YNL233W, strain BNI4, stronger effect = lower value 0.927 | S. cerevisiae deletion strains, locus YNL248C, strain rpa49, stronger effect = lower value 1 | S. cerevisiae deletion strains, locus YNL250W, strain rad50, stronger effect = lower value 0.999 | S. cerevisiae deletion strains, locus YNL271C, strain bni1, stronger effect = lower value 0.972 | S. cerevisiae deletion strains, locus YNL298W, strain CLA4, stronger effect = lower value 0.966 | S. cerevisiae deletion strains, locus YNL307C, strain MCK1, stronger effect = lower value 0.966 | S. cerevisiae deletion strains, locus YNL322C, strain KRE1 (second series), stronger effect = lower value 0.994 | S. cerevisiae deletion strains, locus YNL322C, strain KRE1, stronger effect = lower value 0.986 and 1.01 | S. cerevisiae deletion strains, locus YNR049C, strain mso1, stronger effect = lower value 0.99 | S. cerevisiae deletion strains, locus YNR052C, strain pop2, stronger effect = lower value 0.976 | S. cerevisiae deletion strains, locus YOL006C, strain TOP1, stronger effect = lower value 0.841 | S. cerevisiae deletion strains, locus YOL012C, strain htz1 1.03 | S. cerevisiae deletion strains, locus YOL147C, strain pex11, stronger effect = lower value 0.98 | S. cerevisiae deletion strains, locus YOR001W, strain rrp6, stronger effect = lower value 0.99 | S. cerevisiae deletion strains, locus YOR061W, strain CKA2, stronger effect = lower value 0.964 | S. cerevisiae deletion strains, locus YOR069W, strain VPS5, stronger effect = lower value 0.994 | S. cerevisiae deletion strains, locus YOR070C, strain gyp1, stronger effect = lower value 0.986 | S. cerevisiae deletion strains, locus YOR080W, strain dia2, stronger effect = lower value 0.991 | S. cerevisiae deletion strains, locus YOR083W, strain WHI5 (second series), stronger effect = lower value 0.991 | S. cerevisiae deletion strains, locus YOR083W, strain WHI5, stronger effect = lower value 0.986 | S. cerevisiae deletion strains, locus YOR106W, strain vam3, stronger effect = lower value 1.01 | S. cerevisiae deletion strains, locus YOR136W, strain idh2, stronger effect = lower value 0.977 | S. cerevisiae deletion strains, locus YOR144C, strain elg1, stronger effect = lower value 0.981 | S. cerevisiae deletion strains, locus YOR184W, strain ser1, stronger effect = lower value 0.951 | S. cerevisiae deletion strains, locus YOR231W, strain MKK1, stronger effect = lower value 1.06 | S. cerevisiae deletion strains, locus YOR265W, strain rbl2, stronger effect = lower value 1.01 | S. cerevisiae deletion strains, locus YOR270C, strain vph1, stronger effect = lower value 0.97 | S. cerevisiae deletion strains, locus YOR290C, strain snf2, stronger effect = lower value 0.954 | S. cerevisiae deletion strains, locus YOR316C, strain cot1, stronger effect = lower value 0.961 | S. cerevisiae deletion strains, locus YPL051W, strain arl3, stronger effect = lower value 0.993 | S. cerevisiae deletion strains, locus YPL055C, strain LGE1, stronger effect = lower value 0.879 | S. cerevisiae deletion strains, locus YPL078C, strain atp4, stronger effect = lower value 0.994 | S. cerevisiae deletion strains, locus YPL106C, strain sse1, stronger effect = lower value 0.991 | S. cerevisiae deletion strains, locus YPL240C, strain hsp82, stronger effect = lower value 0.978 | S. cerevisiae deletion strains, locus YPL241C, strain CIN2, stronger effect = lower value 1.01 | S. cerevisiae deletion strains, locus YPL256C, strain CLN2, stronger effect = lower value 1.03 | S. cerevisiae deletion strains, locus YPR119W, strain clb2, stronger effect = lower value 0.973 | S. cerevisiae deletion strains, locus YPR141C, strain kar3, stronger effect = lower value 0.973 | S. cerevisiae deletion strains, locus YPR163C, strain tif3, stronger effect = lower value 0.988 | S. cerevisiae deletion strains, locus YPR167C, strain met16, stronger effect = lower value 0.986 | S. cerevisiae deletion strains, strain wtn01, stronger effect = lower value 0.968 | S. cerevisiae strains, strain wild type, stronger effect = lower value 0.978
